“And” between values parts separate entries of the source, which are not always exact repeats. Equal entries are not always repeated. Structures can show the parent of a compound that is named as a salt. Where a SMILES comes first, the peptide text is derived from it. The star is where a group is joined. Tfa = O=C(C(F)(F)F)*
The compounds below were run against 6-phosphogluconate dehydrogenase, decarboxylating (Homo sapiens) (UniProt P52209) (assay: 6PGD enzyme inhibitors, primary screen, biochemical, human, recombinant enzyme, NADPH absorbance (AID 1159550)). Details: recombinant 6PGD, NADPH absorbance 341 nm; at 10 µM; stronger effect = higher value;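 active = at least 20% inhibition of 6-phosphogluconate dehydrogenase activity; inactive = the rest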.
6-phosphogluconate dehydrogenase, decarboxylating (Homo sapiens), sequence (P52209 whole entry, looked up): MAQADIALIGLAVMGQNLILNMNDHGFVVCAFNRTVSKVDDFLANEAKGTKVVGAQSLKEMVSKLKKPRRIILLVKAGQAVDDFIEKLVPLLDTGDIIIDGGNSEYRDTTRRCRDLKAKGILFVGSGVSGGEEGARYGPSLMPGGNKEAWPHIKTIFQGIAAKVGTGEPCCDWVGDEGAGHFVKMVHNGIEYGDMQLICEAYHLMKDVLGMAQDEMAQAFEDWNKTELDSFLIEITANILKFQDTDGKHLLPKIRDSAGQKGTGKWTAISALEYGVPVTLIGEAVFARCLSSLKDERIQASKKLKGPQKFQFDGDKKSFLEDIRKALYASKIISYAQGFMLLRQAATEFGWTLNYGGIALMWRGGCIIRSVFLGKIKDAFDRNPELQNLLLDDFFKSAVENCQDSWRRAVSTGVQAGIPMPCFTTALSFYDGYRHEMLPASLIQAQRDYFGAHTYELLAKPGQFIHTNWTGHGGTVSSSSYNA

inhibition, inactive:
N[C@@H](COCc1ccccc1)C(=O)O 3.6%, C[C@@H]1O[C@@H](O[C@H]2[C@H](O[C@H]3CC[C@@]4(C)[C@@H](CC[C@]5(C)[C@@H]4CC=C4[C@@H]6CC(C)(C)CC[C@]6(C(=O)O[C@@H]6O[C@H](CO[C@@H]7O[C@H](CO)[C@@H](O[C@@H]8O[C@@H](C)[C@H](O)[C@@H](O)[C@H]8O)[C@H](O)[C@H]7O)[C@@H](O)[C@H](O)[C@H]6O)CC[C@]45C)[C@]3(C)CO)OC[C@H](O)[C@@H]2O)[C@H](O)[C@H](O)[C@H]1O 5.65%, COc1cc2c(cc1O)[C@@H](Cc1ccc(O)cc1)[N+](C)(C)CC2 16.9%, CC(C)[C@H](NC(=O)[C@H](Cc1ccc(O)cc1)NC(=O)[C@@H](NC(=O)C(F)(F)F)C(C)C)C(=O)O (Tfa-Val-Tyr-Val-OH) -6.07%, COC(=O)c1c(Cl)c(Cl)c(C(=O)OC)c(Cl)c1Cl -11.1%, CC[C@H](C(=O)[C@@H](C)[C@@H](O)[C@H](C)[C@@H]1O[C@@H]([C@@H](CC)C(=O)O)[C@@H](C)C[C@@H]1C)[C@H]1O[C@]2(C=C[C@@H](O)[C@]3(CC[C@@](C)([C@H]4CC[C@](O)(CC)[C@H](C)O4)O3)O2)[C@H](C)C[C@@H]1C -15.5%, NC(=O)NCC(N)C(=O)O (configuration not stated) -2.17%, COc1c(Cl)ccc(Cl)c1C(=O)O 7.71%, CC(=O)C1CCC2C3CC=C4CC(O)CCC4(C)C3CCC12C (configuration not stated) -15.3%, CC1(C)C(=O)[C@H]2C[C@]3(O)C4=CC(=O)O[C@@H](c5ccoc5)[C@@]4(C)CCC3[C@](C)(C2=O)[C@H]1CC(=O)O (some centres not stated) -7.25%, COC1=CC(=O)C(O)=C/C1=C/C=C/c1ccccc1 4.47%, COc1ccc(-c2c(O)c3c(OC)c4c(cc3oc2=O)OC(C)(C)CC4)cc1 1.85%, CC(C)/C(O)=C1/C(=O)O[C@@H](c2ccoc2)[C@]2(C)C(O)[C@@H](O)[C@@]34OC5(C)OC67CC(C)(C(O)[C@]6(O)[C@@H](O)[C@]3(O5)C12)[C@H](CC(=O)O)[C@]74C (some centres not stated) 16.8%, CC(=O)OC(C)(CCC=C(C)C)C1CC=C(C)CC1 (configuration not stated) 0.603%, CC1CCC(C(C)C)C(O)C1 (configuration not stated) -10.6%, O=C(O[C@@H]1Cc2c(O)cc(O)cc2O[C@@H]1c1cc(O)c(=O)c2c(O)c(O)cc([C@H]3Oc4cc(O)cc(O)c4C[C@H]3O)c2c1)c1cc(O)c(O)c(O)c1 8.68%, CC1(C)Oc2ccc3ccc(=O)oc3c2C[C@H]1O 1.49%, C[C@H](N)CO -0.518%, CC1(C)CC2C1CC[C@]1(CBr)CCC3C(CC(=O)O)C(=O)O[C@@]32C1 (some centres not stated) 14.7%, C1CCN2CC3CC(CN4CCCCC34)C2C1 (configuration not stated) 12.3%, CCC1(C2OC(C3OC(O)(CO)C(C)CC3C)CC2C)CCC(C2(C)CCC3(CC(O)C(C)C(C(C)C(OC)C(C)C(=O)O)O3)O2)O1 (configuration not stated) 3.18%, C#CC1(O)CCC2C3CCc4cc(O)ccc4C3CCC21C (configuration not stated) 14.4%, CC(C)CCC[C@@H](C)[C@H]1CC[C@H]2[C@@H]3CC[C@H]4CC(=O)CC[C@]4(C)[C@H]3CC[C@]12C -4.87% and 3.54%, CC1(C)C(=O)CC[C@@]2(C)C1C[C@@H](O)[C@@]1(C)C3=CC(=O)O[C@@H](c4ccoc4)[C@]3(C)CCC21 (some centres not stated) -10.8%, C/C=C(\C)C(=O)O[C@@H]1[C@@H]2C=C3[C@@H]4CC(=O)O[C@@H](C5=CC(O)OC5=O)[C@]4(C)CC[C@@H]3[C@@](C)(C2=O)[C@@H]([C@@H](O)C(=O)OC)C1(C)C (some centres not stated) 0.726%, CC(=O)O[C@@H]1CC2C(C)(C)C(=O)[C@@H]3O[C@@H]3[C@]2(C)C2CC[C@]3(C)C(=CC(=O)O[C@H]3c3ccoc3)[C@@]21C (some centres not stated) 0.52%, C[C@]12CC[C@@H]3c4ccc(OC(=O)CCC(=O)O)cc4CC[C@H]3[C@@H]1CCC2=O 5.64%

Source: PubChem BioAssay
